Measured values from PubChem BioAssay AID504803 (The Scripps Research Institute Molecular Screening Center, 2011).
The whole screen tested about 340,000 compounds, of which about 1,700 (0.5%) were called active. Cut-off read from the data, not from the text of the source: active = inhibition above about 36%; inactive = the rest. Shown is part of a subset that was picked to be rich in actives.

target: Serine protease HTRA1 (Homo sapiens) (UniProt Q92743); assay: inhibition of human HTRA1 peptidase – biochemical, fluorescence polarization, HTS, primary screen (AID 504803); conditions: recombinant HTRA1, FP-rhodamine activity-based probe, at 5.96 µM, stronger effect = higher value;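 note: 0% = enzyme with DMSO and 100% = wells lacking enzyme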
Sequence (Q92743 whole entry, looked up): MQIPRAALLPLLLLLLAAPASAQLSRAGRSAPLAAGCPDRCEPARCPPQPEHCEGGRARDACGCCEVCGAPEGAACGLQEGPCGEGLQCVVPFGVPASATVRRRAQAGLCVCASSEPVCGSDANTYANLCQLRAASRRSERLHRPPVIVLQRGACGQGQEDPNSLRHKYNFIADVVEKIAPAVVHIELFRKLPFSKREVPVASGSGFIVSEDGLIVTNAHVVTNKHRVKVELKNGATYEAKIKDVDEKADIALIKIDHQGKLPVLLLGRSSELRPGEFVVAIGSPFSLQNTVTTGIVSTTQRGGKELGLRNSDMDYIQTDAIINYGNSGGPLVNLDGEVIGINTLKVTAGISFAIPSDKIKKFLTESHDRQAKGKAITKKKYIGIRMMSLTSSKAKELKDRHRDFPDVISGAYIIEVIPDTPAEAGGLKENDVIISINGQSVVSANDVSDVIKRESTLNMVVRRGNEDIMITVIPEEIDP

Structure (SMILES) | inhibition
COc1ccc(NC(=O)c2cc(=O)[nH]c3ccccc23)cc1S(=O)(=O)N1CCOCC1 | -7.81% (inactive)
CCOc1ccc(CCNC(=O)COC(=O)c2ccc(C)c(S(=O)(=O)N3CCOCC3)c2)cc1OCC | -2.04% (inactive)
O=C(Nc1nnc(SCc2ccccc2Cl)s1)c1cccc([N+](=O)[O-])c1 | -3.08% (inactive)
CCc1nnc(SCc2cccc(F)c2)nc1CC | -3.55% (inactive)
CC(=N\NC(=O)c1cc(Br)ccc1O)/C(=N/O)C(=O)Nc1ccccc1 | 46.1% (active)
CC(C)CNC(=O)C(=O)Nc1ccc(N(C)C)cc1 | 7.37% (inactive)
O=C1c2ccccc2C(=O)c2c1cccc2N1CCN(CCO)CC1 | 9.89% (inactive)
C[C@H]1CN([C@@H](C)CO)S(=O)(=O)c2ccc(-c3cccc(F)c3)cc2O[C@@H]1CN(C)C | 0.65% (inactive)
COc1cccc2c1C(=O)c1c(O)c3c(c(O)c1C2=O)CC(O)(C(C)=NNC(=O)c1ccc(Cl)c(Cl)c1)CC3OC1CC(N)C(O)C(C)O1 (configuration not stated) | 70.5% (active)
COc1cccc(OC)c1C(=O)Nc1nnc(C(C)C)s1 | -2.63% (inactive)
O=C(N/N=C/c1ccc(O)c(O)c1)C1c2ccccc2Oc2ccccc21 | 68.8% (active)
CCn1c(SCC(=O)N/N=C/c2ccncc2)nc2ccccc21 | 4.65% (inactive)
C=CCOc1ccccc1CNn1c(C)n[nH]c1=S | 3.58% (inactive)
CCOC(=O)C[C@H]1c2ccc(C(F)(F)F)cc2S(=O)(=O)N1c1ccccc1 | -13.4% (inactive)
CCN1CCN(C(c2cccnc2)c2cc(Cl)c3cccnc3c2O)CC1 (configuration not stated) | 42% (active)
CC(=O)Oc1cccc(N2C(=O)CC(Nc3ccc(N4CCOCC4)cc3)C2=O)c1 (configuration not stated) | 51.5% (active)
O=C(c1cc(S(=O)(=O)N2CCOCC2)ccc1Cl)N1CCOCC1 | 2.81% (inactive)
COc1ccc(Br)cc1/C=N/Nc1ccc(S(=O)(=O)Nc2ccccc2C(=O)O)cc1[N+](=O)[O-] | -2.73% (inactive)
Cc1ccc(-c2nc3ccc(Cl)cn3c2Cc2ccccc2)cc1 | -74.4% (inactive)
C[C@@H]1CN([C@H](C)CO)C(=O)CCCn2cc(nn2)CO[C@H]1CN(C)S(=O)(=O)c1ccc(Oc2ccccc2)nc1 | 5.67% (inactive)
O=C(CN1CCN(Cc2ccccc2)CC1)NC(c1ccccc1)c1ccccc1 | -2.99% (inactive)
O=C1NC(Cc2ccccc2)c2nc3ccc(Br)cc3c(=O)n2-c2cc3ccccc3cc21 (configuration not stated) | -54.3% (inactive)
CCOC(=O)NNc1cc(C(F)(F)F)ccn1 | -0.2% (inactive)

Structure (SMILES) | inhibition
CC(C)C1N=C2c3ccccc3N=C(SCC(=O)c3ccc(O)c(O)c3)N2C1=O (configuration not stated) | 59.3% (active)
CNC(=S)NNC(=O)c1cccn(Cc2ccccc2)c1=O | 3.18% (inactive)
Cc1ccc(NC(=O)COc2ccc(/C=N\NC(=O)c3cccnc3)cc2)cc1C | -7.41% (inactive)
C[C@H]1CN([C@@H](C)CO)S(=O)(=O)c2ccc(Br)cc2O[C@H]1CN(C)C(=O)c1cnccn1 | 10.3% (inactive)
CCN1CCCC1CNC(=O)c1ccc2c(c1)NC(=O)/C(=C\c1ccccc1F)S2 (configuration not stated) | -43.1% (inactive)
C[C@@H]1CN([C@@H](C)CO)C(=O)c2cc(Br)cnc2O[C@H]1CN(C)Cc1ccc(-c2ccccc2)cc1 | -13.1% (inactive)
O=C(OCc1ccccc1)N1CCC2CC1c1ccc(-c3ccc4c(c3)OCO4)cc12 (configuration not stated) | -25% (inactive)
CCOc1ccc(/C=N/NC(=O)CSc2ccccn2)cc1O | 9.01% (inactive)
CC(=O)n1c(C=Nc2ccccc2)c(O)c2ccccc21 | -1.27% (inactive)
Clc1ccc(C2=CSC3=Nc4cccc5cccc(c45)N23)cc1 | 44.2% (active)
COCC1CCCCN1C(=O)c1cc(COc2ccc(C)c(C)c2)on1 (configuration not stated) | -4.09% (inactive)
O=C(CN1CCN(S(=O)(=O)c2cc(Cl)ccc2Cl)CC1)c1ccc(O)c(O)c1 | 39.9% (active)
NNc1cccc(C=Cc2ccccc2)cc1=O | 61.4% (active)
COCOCCn1cc(CN2CCS(=O)(=O)N(Cc3ccc(-c4cccc(N(C)C)c4)cc3)C(CC(C)C)C2=O)nn1 (configuration not stated) | 1.08% (inactive)
CC[C@@H]1Cc2cc(O)ccc2C2=C1c1ccc(O)cc1C[C@H]2CC | 44.3% (active)
O=S(=O)(NCCNS(=O)(=O)c1ccccc1)c1ccccc1 | 4.81% (inactive)
COc1ccc(C=C2CCC3C(CCCC34OCCO4)C2=O)cc1 (configuration not stated) | -8.69% (inactive)
CSC(=S)N/N=C/c1c[nH]c2ccccc12 | 48.9% (active)
Cc1ccn2c(-c3csc(Nc4ccc(C(=O)O)cc4)n3)c(C)nc2c1 | -2.27% (inactive)
CCCn1c(C)cc(-c2csc(NC(=O)CCc3nc4ccccc4c(=O)[nH]3)n2)c1C | -3.91% (inactive)
Clc1ccccc1CSc1nnc(-c2ccco2)c(-c2ccco2)n1 | 49.6% (active)
COc1ccc(-c2cc(C(=O)N/N=C/c3cccnc3)c3ccccc3n2)c(OC)c1 | -18% (inactive)
O=NN(CCCl)C(=O)NCCc1cccc[n+]1[O-] | 1.62% (inactive)

Structure (SMILES) | inhibition
O=C(O)C1=C(C(=O)O)C2CCC1C2 | 9.01% (inactive)
COc1ccc(S(=O)(=O)Nc2ccccc2C(=O)N2CCCC2)cc1C | 1.39% (inactive)
COCOCCn1cc(CN2CCS(=O)(=O)N(Cc3ccc(-c4ccc(OC)cc4)cc3)C(CC(C)C)C2=O)nn1 (configuration not stated) | -16.7% (inactive)
Cc1cc(=O)oc2cc(OCC(=O)N3CCN(c4ccc(F)cc4)CC3)c(Cl)cc12 | 4.27% (inactive)
NS(=O)(=O)c1ccc(CNC(=O)c2cc(S(=O)(=O)N3CCOCC3)ccc2N2CCCC2)cc1 | 0.13% (inactive)
C[C@@H]1CN([C@H](C)CO)S(=O)(=O)c2ccc(C#C[C@@H](C)O)cc2O[C@@H]1CN(C)Cc1ccc(-c2ccccc2)cc1 | -54% (inactive)
Cc1ccc(C(=O)NC(C)C(c2cccs2)N2CCOCC2)cc1C (configuration not stated) | 1.64% (inactive)
CCC(C)Cn1c(O)cc2nn(-c3nc4ccccc4s3)c(=O)c-2c1C (configuration not stated) | 61.1% (active)
C[C@@H]1CN([C@H](C)CO)C(=O)CCCn2nncc2CO[C@@H]1CN(C)S(=O)(=O)c1cccc(C#N)c1 | 4.09% (inactive)
Oc1ccc2ccccc2c1N=Nc1nccs1 | 44.7% (active)
Cc1cc(/C=N/NC(=O)CC2(C)OCCO2)c(C)n1-c1ccc(Cl)c(Cl)c1 | 2.74% (inactive)
CCOC(=O)C1CCN(C(=O)c2ccc3c(=O)n4nc(Nc5ccccc5CC)sc4nc3c2)CC1 | -34.2% (inactive)
CC(C)CC1C(=O)N(Cc2cn(Cc3ccco3)nn2)CCS(=O)(=O)N1Cc1ccc(-c2ccc(Cl)c(Cl)c2)cc1 (configuration not stated) | -109% (inactive)
CCN(CC)C(=O)C1=C(C)N(Cc2ccc(F)cc2)C(=O)C(CC(=O)NC2CCCC2)C1 (configuration not stated) | 1.89% (inactive)
O=C(CSC1=Nc2ccccc2C2=NC(c3ccccc3)C(=O)N12)NCC1CCCO1 (configuration not stated) | 5.98% (inactive)
CC(=O)Nc1ccc(NS(=O)(=O)c2ccc3c(c2)NC(=O)CC(=O)N3)cc1 | 6.8% (inactive)
CCN1C(=O)[C@H]2[C@@H](c3ccccc3)N[C@]3(CCCN(Cc4ccc(C)cc4)C3=O)[C@H]2C1=O | -0.19% (inactive)
COc1ccc(OC)c(-c2csc(NC(=O)C3=NNC(=O)CC3)n2)c1 | -2.91% (inactive)
C[C@@H]1CN([C@@H](C)CO)C(=O)CCCn2nncc2CO[C@H]1CN(C)C(=O)Nc1ccc(C(F)(F)F)cc1 | -1.93% (inactive)
CCCCCCNC(=O)O[C@H]1CN(C(=O)OC(C)C)N(C(=O)OC(C)C)[C@@H]2CN(S(=O)(=O)c3ccc(C)cc3)C[C@]12O | -18.8% (inactive)
CCCc1c(C)nc2scc(-c3ccc(Cl)cc3)n2c1=O | 0.07% (inactive)
NC1=CC(=O)C(=O)c2cccnc21 | 38.3% (active)
Cc1c(CCC(=O)O)c(=O)oc2c(C)c(OCc3ccccc3Cl)ccc12 | -1.83% (inactive)

Structure (SMILES) | inhibition
COc1cc(C(=O)OCCCN2CCOCC2)cc(OC)c1OC | -2.46% (inactive)
CCOc1cc(/C=N/NC(=O)c2ccncc2)cc(Br)c1O | 3.19% (inactive)
O[C@H]1C[C@H](c2ccc(Cl)cc2)N(Cc2cccs2)C[C@@H]1n1cc(C2CC2)nn1 | -46% (inactive)
CC1(c2cccc(N)c2)OCCO1 | 4.7% (inactive)
COc1ccc2nc(-c3ccccn3)ccc2c1 | 4.04% (inactive)
Cn1nc(N)c2ncc(C(Cl)(Cl)Cl)nc21 | -0.52% (inactive)
COc1ccc(Nc2ccc3ccccc3c2)cc1 | 24.9% (inactive)
C[C@@H]1CN([C@@H](C)CO)C(=O)c2cc(Br)cnc2O[C@@H]1CN(C)C(=O)C1CCCCC1 | 2.18% (inactive)
Cc1c(NC(=O)COC(=O)/C=C/c2cccc(F)c2)c(=O)n(-c2ccccc2)n1C | -0.4% (inactive)
Cc1ccc(Nc2nc(-c3ccc(O)cc3O)cs2)nc1 | 37.1% (active)
CCN(CC)c1ccc(/C=N/NC(=O)c2cnccn2)c(O)c1 | 11.4% (inactive)
O=C(OCc1ccccc1)N1CCC2CC1c1cc(N3CCN(S(=O)(=O)c4cc(Cl)cc(Cl)c4)CC3)ccc12 (configuration not stated) | -4.06% (inactive)
CC(C)c1ccc(C=NNc2ccc([N+](=O)[O-])cn2)cc1 | -18.3% (inactive)
COC(=O)c1ccccc1N=NNc1ccc([N+](=O)[O-])cc1 | 3.36% (inactive)
CC(OC(=O)c1cccnc1Cl)C(=O)NC1CCCCC1 (configuration not stated) | 2.76% (inactive)
COc1cc(O)c2c(=O)c3c(O)c(O)ccc3oc2c1OC | 53.9% (active)
NC(=S)NN=Cc1ccc(OC(=O)COc2cc(Cl)c(Cl)cc2Cl)cn1 | -2.79% (inactive)
Cc1cc2cc3n(c2nn1)N=C(Cl)CC3 | 3.25% (inactive)
COc1ccc(OC)c(Nc2nc(-c3ccc(O)c(O)c3)cs2)c1 | 64.3% (active)
Cc1ccc(/C=N/NC(=O)c2cc3ccccc3cc2O)o1 | 50.2% (active)
CN1OC[C@@H]2CN[C@H](c3ccc(-c4ccccc4)cc3)C[C@@H]21 | -1.81% (inactive)
CCOC(=O)C=Cc1ccc(C(=O)OCC)[nH]1 | 0.68% (inactive)
C[n+]1ccc(/C=C/c2c[nH]c3ccccc23)cc1 | 2.74% (inactive)
